Assay results: PubChem BioAssay (NCI)
About 83,000 compounds went through this panel and 20% of them were active in at least one assay; those are over-represented in the sample as a whole.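 Negative percent growth values reflect cell death: -40 means 40% of the cells present at the start died, and -100 means all died.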 A number with no mark means an inactive call. Calls of active or inactive are those of the source. The calls were made as follows: active = growth percent below 10; inactive = the rest.

These compounds were tested on HL-60(TB) leukemia (assay: NCI-60 one-dose screen, 48 h (100 = growth as untreated, 0 = no growth, -100 = all killed)). Settings: 10 µM unless noted.

Row | SMILES | growth
1 | CCOC(=O)c1c(Nc2ccccc2)nn2c(N)c(C#N)c(-c3ccccc3)nc12 | 70.9%
2 | COc1cc2c(cc1OC)C(Sc1ccc(C)cc1)c1c(nc(N)c(C#N)c1N)O2 (stereo not given) | -19% (active)
3 | CC(=O)c1ccc(Nc2nc(SCC(C)C)nc(-c3ccc(F)cc3)c2C#N)cc1 | 103%
4 | CCn1c(SCC(=O)Nc2cccc(C(=O)/C=C/c3ccc(C)cc3)c2)nc2ccccc2c1=O | 92%
5 | Cn1cc(-c2nnc(N)nc2-c2c[nH]c3ccc(Br)cc23)c2cc(Br)ccc21 | 90.8%
6 | Cn1ccnc1C(=O)/C=C/c1ccc(CNC(=O)c2ccc(Cl)cc2)cc1 | -25.5% (active)
7 | C=C1C(=O)O[C@@H]2C[C@@H](C)[C@H](OC)CC(=O)[C@](C)(OC(C)=O)C[C@H](OC(=O)/C(C)=C\C)[C@@H]12 | 69.3%
8 | CC(C)(C)Nc1nc2c(OCCc3ccccc3)cccn2c1-c1ccc(Cl)cc1 | -27.8% (active)
9 | O=C(CSc1nnc(-c2ccc(Cl)cc2)n1-c1ccccc1)Nc1ccc(Br)cc1 | 81.4%
10 | COc1cc2nc(-c3ccc(C)cc3)cc(OCCCNCC3CCCO3)c2cc1OC (stereo not given) | 48.6%
11 | C[C@]12CC[C@H]3[C@@H](CC=C4C[C@@H](O)CC[C@@]43C)[C@@H]1CC[C@@H]2[C@](C)(O)CCc1cccnc1 | 47.6%
12 | CCNC(=O)Oc1ccc(/C(=C(/C)c2ccc(OC)cc2)c2ccc(OCCN3CCCCCC3)cc2)cc1 | 22.5%
13 | COc1cccc(NC2=CC(=O)C(C)=C(C)C2=O)c1 | 3.49% (active)
14 | CN1CCN(Cc2ccc(NC(=O)c3cncc(C#Cc4cnc5ccc(NC6CCOCC6)nn45)c3)cc2C(F)(F)F)CC1 | -45.2% (active)
15 | CCOC(=O)C(=O)CC(=O)N1C(=S)NC(=O)C1CC(C)C (stereo not given) | 111%
16 | Cn1cc(C2=C(c3coc4cc(Br)ccc34)C(=O)NC2=O)c2ccccc21 | 44.5%
17 | O=C1CSC(=O)N1Cc1cc2ccccc2nc1Cl | 101%
18 | Clc1ccc2c(NCCCn3ccnc3)c3oc4ccccc4c3nc2c1 | 40.4%
19 | Cc1cc(C(=O)Nc2ccc(SC#N)cc2)c(C)o1 | 47.7%
20 | NC(=O)c1c(NC(=O)c2cccc(C(F)(F)F)c2F)sc2c1CCC(=O)C2 | 15%

Row | SMILES | growth
21 | N#C/C(=C\c1ccc(-c2ccc(F)cc2)o1)C(=O)Nc1ncc(Cc2ccc(Cl)cc2Cl)s1 | 22.5%
22 | O=C(CSc1ccc(-c2nc3ccccc3[nH]2)cn1)N1CCN(c2ccccc2F)CC1 | 64.6%
23 | CC(C)(C)OC(=O)N1CCN(S(=O)(=O)/N=C2\NC(=O)NC2=C(Cl)Cl)CC1 | 40.3%
24 | COC(=O)CCCNCCCn1ccc2cc(NCc3cccc(-c4ccccc4)c3C)ccc21 | 16.7%
25 | COc1cccc2c1[C@H](OC)[C@]13O[C@@]1(C2=O)[C@H](O)[C@H](C)[C@@](O)(C(=O)[C@@H]1O[C@H]1C)[C@@H]3O | -46.6% (active)
26 | CC(=O)c1cc(C(=O)N2c3ccccc3Sc3ccccc32)n2ccc3ccccc3c12 | 9.89% (active)
27 | Cc1[nH]c(C(=O)Nc2ccccc2OCc2cccc(C(=O)NC3CCNC3)c2)c(Cl)c1Cl (stereo not given) | 71.4%
28 | CCOC(=O)Nc1ccc2c(ccn2C(=O)c2cccc(F)c2)c1 | 12.3%
29 | CCOP(=O)(OCC)OC[C@]12CC[C@@H](C)[C@H](C)C1C1=CC[C@@H]3[C@@]4(C)CCCNC(C)(C)[C@@H]4CC[C@@]3(C)[C@]1(C)CC2 (stereo not given in full) | -67.7% (active)
30 | CN1C(=O)N(C)C2Nn3c(s/c(=C\c4ccccn4)c3=O)=NC21 (stereo not given) | 110%
31 | COc1ccc(S(=O)(=O)n2cc(C=O)c3ccccc32)c(OC)c1 | 4.32% (active)
32 | O=C(N/N=C/c1ccc([N+](=O)[O-])s1)c1[nH]c2ccc(Br)cc2c1-c1ccccc1 | -28.9% (active)
33 | CNC(=O)Nc1ccc(Nc2cc(-c3ccc(-n4cccn4)cc3)[nH]n2)c(C)c1 | 92.7%
34 | CCN(CC)c1ccc(C=O)c(OCc2cn(CC(=O)Nc3ccc(Cl)cc3)nn2)c1 | 69.7%
35 | N#Cc1c(-c2cccs2)c(C#N)c(=O)n(Cc2nc3ccccc3[nH]2)c1N | 108%
36 | COc1cc(C(=O)c2cc(C(C)=O)c3c4ccccc4ccn23)cc(OC)c1OC | 32.9%
37 | CC1OC(O[C@@H]2C(O)C(CO)OC(O[C@H]3COC(O[C@H]4CC[C@]5(C)[C@H]6CC[C@]78OC[C@@]9(CC[C@](C)(C=O)C[C@H]97)[C@H](O)C[C@@]8(C)[C@]6(C)CC[C@H]5C4(C)C)[C@@H](OC4OC(CO)[C@@H](O)[C@@H](O)[C@@H]4O)[C@@H]3O)[C@H]2OC2OC[C@@H](O)[C@@H](O)[C@@H]2O)[C@@H](O)[C@@H](O)[C@H]1O (stereo not given in full) | -60.5% (active)
38 | O=C(CSc1nnc(-c2cccs2)n1-c1ccccc1)Nc1ccc(F)cc1 | 69.5%
39 | CCCCCC[n+]1ccc(SCC(=O)n2ccc3ccccc32)c2ccccc21 | 74.8%
40 | CC1(C)CC[C@]2(C(=O)N3CCOCC3)CC[C@]3(C)C(=CC[C@@H]4[C@@]5(C)C/C(=C/c6ccccn6)C(=O)C(C)(C)[C@@H]5CC[C@]43C)[C@@H]2C1 | 6.91% (active)
